About 13,000 (27%) of roughly 48,000 compounds showed an effect of 50% or more. The list shows a part of the results.
These compounds were tested on Wolbachia pipientis (assay: Anti-Wolbachia Cell-Based Screen). Conditions: 5 µM.
Type: functional
Set-up: scale not given: in the data most compounds retested in dose-response had high values

Row | SMILES | Percent Effect [%]
1 | CCS(=O)(=O)N1CCC(NCC2CNc3cc(C)nn3C2)CC1 (stereo not given) | -5.639
2 | Cn1cccc1C(=O)N1CCC(c2nccn2Cc2ccncc2)CC1 | 14.15
3 | O=c1[nH]c(C2CCOC2)nc2cc(F)c(F)cc12 (stereo not given) | -25.67
4 | CNC(=O)[C@@H]1C[C@@H](N)CN1c1nnc(-c2ccccc2)s1 | -7.13
5 | N#Cc1ccc(CN2CCOCC2)cc1 | 91.68
6 | Cc1oc(-c2ccco2)nc1CC(=O)N1CCC(CCO)C1 (stereo not given) | 7.972
7 | Cc1cc(-c2cnc(NC3CCCC3)nc2-c2ccc(C)o2)on1 | 122.4
8 | CCC(=O)Nc1cccc(OCC(=O)N(C)Cc2nccn2CC)c1 | -14.09
9 | O=C(c1cnccn1)N1C[C@@H]2[C@@H](C1)OCC(=O)N2CC1CCCC1 | -6.759
10 | CC(C)CCN(c1cn[nH]c1)S(=O)(=O)c1cccc(C#N)c1 | -0.3515
11 | Cc1cc(CNc2ccc(C(F)(F)F)cc2)no1 | 98.51
12 | COc1ncccc1C(=O)N1CCc2c(ncnc2N2CCOCC2)C1 | 105
13 | Cc1ccc(N2CCCC(N(C)Cc3c(C)noc3C)C2)nn1 (stereo not given) | -3.849
14 | CC(C)CN1CC(c2nc(-c3cccc(F)c3)c[nH]2)CC1=O (stereo not given) | -7.334
15 | Cc1nc(C2CCN(C(=O)c3cccnc3)CC2)c2sccn12 | -3.155
16 | Cc1occc1C(=O)N1CCCS1(=O)=O | 102.9
17 | CC(C)Cc1ncc2c(n1)CN(C(=O)Cn1c(=O)oc3ccccc31)C2 | -4.555
18 | CCc1nc(CN(C)C2CCN(Cc3nnc(C4CCC4)o3)C2)no1 (stereo not given) | 110.6
19 | Cc1ncnc2c1CCN(C(=O)c1ccoc1)CC2 | -3.432
20 | CC(=O)NCCC1CCCCN1S(=O)(=O)c1cccc(C#N)c1 (stereo not given) | -10.91
21 | O=C(O)C(F)(F)F.O=S1(=O)NC[C@H]2CCN(Cc3ccccc3)CC[C@H]21 | -3.468
22 | CC(C)Oc1cc(N2C[C@H](C3CC3)[C@@H](N)C2)nc(N)n1 | 12.97
23 | CS(=O)(=O)N1CCOC2(CCN(c3ncccn3)CC2)c2ccccc21 | -2.489
24 | COc1ccccc1C1CNC(=O)c2nc(-c3cn(C)nc3C)[nH]c2C1 (stereo not given) | -4.665
25 | CCN1CCc2c(c(COC)nn2C)C1 | -29.06

Row | SMILES | Percent Effect [%]
26 | Cn1ccc(C(=O)Nc2cc(F)ccc2OCC2CCCO2)cc1=O (stereo not given) | 108.3
27 | COCCN1CCC(c2cncc(-c3ccccc3C)n2)CC1 | 100.9
28 | CS(=O)(=O)N1CCCC12CCCN(S(=O)(=O)c1cc(F)cc(F)c1)C2 (stereo not given) | -5.366
29 | Cc1nc(CCNC(=O)CC2CCN(C(C)C)CC2)sc1Cl | -9.554
30 | CCc1nc(CN2CCN(C(C)c3nc(C4CC4)no3)CC2)no1 (stereo not given) | 112.7
31 | CCOCc1cnc2n1CCN(C(=O)Cc1cccs1)C2C (stereo not given) | 1.059
32 | Cc1ccc(-c2nnc(CN3CCOCC(CO)C3)o2)n1C (stereo not given) | -20.97
33 | COCCNC(=O)[C@H]1C[C@@H]2CCN(c3ncccn3)C[C@H]2O1.O=C(O)C(F)(F)F | 108.2
34 | Cc1ncc2c(n1)CN(CCCc1nc3ccccc3o1)CC2 | -1.914
35 | Cc1cc(C)n(CC2CN(CC(=O)N3CCC3)CCO2)n1 (stereo not given) | 107.3
36 | N#Cc1ccc(N2CCN(C(=O)c3cc(C4CC4)[nH]n3)CC2)c(F)c1 | -1.136
37 | c1ccc(CN(Cc2cccc3cnccc23)CC2CCCO2)nc1 (stereo not given) | 15.94
38 | Cn1cc(NC(=O)N2CCC(c3ccccc3)CC2)ccc1=O | -11.38
39 | Cc1cccc(CN2C[C@H]3CCC[C@@]3(COCc3csc(C)n3)C2)n1.O=C(O)C(F)(F)F.O=C(O)C(F)(F)F | -5.241
40 | Cc1cc(C)n(C(=O)Cn2nc(C)c(I)c2C)n1 | 66.77
41 | O=C(CN1CCOC(Cn2cccn2)C1)NCCc1ccc(F)cc1 (stereo not given) | -2.964
42 | Cc1cccc(C(C(=O)NCCn2cccc2)N(C)C)c1 (stereo not given) | -2.901
43 | COc1ccc(NC(=O)C(C)n2cncn2)cn1 (stereo not given) | 104.1
44 | CNC(=O)NC(=O)C(C)N1CCC(c2c[nH]c3ccc(OC)cc23)CC1 (stereo not given) | 1.858
45 | CCc1cc(C(=O)N2CCc3c(ncn3CCc3ccccc3)C2)[nH]n1 | 0.9556
46 | O=C1CC(NS(=O)(=O)c2cccc(F)c2)CN1 (stereo not given) | 126.5
47 | O=C(O)C(F)(F)F.O=C(O)C(F)(F)F.O=C(O)C(F)(F)F.c1cncc(CN2CC[C@@H]3[C@@H]2CCN3Cc2ccc3c(c2)OCO3)c1 | -20.95
48 | O=c1[nH]c(-c2ccc(F)c(F)c2)nc2c1CCNC2 | -21.65
49 | CN1CCN(C)C(c2nnc3ccc(C(=O)N4CCOCC4)cn23)C1.O=C(O)C(F)(F)F.O=C(O)C(F)(F)F (stereo not given) | 7.547
50 | Cc1nc(COC[C@@H]2CC[C@H]3[C@H](CCN3C(=O)C3CC3)O2)cs1 | -1.141

Row | SMILES | Percent Effect [%]
51 | Cc1ccc(CC(NC(=O)CN(C)C2CC2)c2ccccn2)cc1 (stereo not given) | -26.42
52 | CS(=O)(=O)NCC1CCCCN1C(=O)c1ccc(Br)s1 (stereo not given) | -1.817
53 | Cl.Cl.O=C(NCc1cncc2c1CCN(Cc1cccc(F)c1)C2)C1CC1 | 1.539
54 | Cc1nn(CCC#N)c(C)c1CCC(=O)N(C)Cc1ccsc1 | 21.07
55 | CN(C)CCN(Cc1ccccn1)C(=O)Nc1cccc(F)c1 | 19.37
56 | c1nc(N2CCCCC2Cn2cncn2)c2sccc2n1 (stereo not given) | 0.3831
57 | CCCS(=O)(=O)c1ccc(N2CCC(Cc3ccccc3)CC2)nn1 | 21.52
58 | CC(C)(C)CC(=O)N1CC[C@@H]2[C@H](CC1)N(S(C)(=O)=O)CCS2(=O)=O | -4.617
59 | CN(C)C(=O)N1CCn2nc(CNC(=O)CCc3ccccn3)cc2C1 | 5.444
60 | COc1ccc(NC(=O)c2nc3ccccc3n(C)c2=O)cc1OC | 120.1
61 | O=C(Cc1ccc2c(c1)CCO2)Nc1cccnc1-n1cncn1 | -24.6
62 | CCN(CC)c1ccc(NC(=O)NC(C)Cn2cccn2)cn1 (stereo not given) | -15.96
63 | Cn1ccnc1CN(CCCO)CC(F)(F)F | -6.784
64 | COc1ccc(CCC2CCCN(C(=O)c3cnc(N)nc3C)C2)cc1 (stereo not given) | 107.8
65 | CN(C)C(=O)CN1C[C@@H]2CC[C@H](C1)N(Cc1ccccc1C#N)C2 | -40.35
66 | CCOCCCNC(=O)C1(C)CCC(=O)N1c1cc(OC)ccc1OC (stereo not given) | 128.4
67 | Cn1cc(C(O)CNC(=O)c2sccc2OC(F)F)cn1 (stereo not given) | -0.7442
68 | COCC(=O)NC[C@H]1CC[C@H](c2ccnc3ncnn32)CC1 | 112
69 | C=C(C)COc1ccccc1CN1CCC(C(=O)NCC)C1 (stereo not given) | 91.68
70 | Cc1cc(N2CCC(C(=O)O)(n3ccc(C(C)(C)C)n3)CC2)nc(N)n1 | -17.81
71 | Cc1cc(CNC(=O)Nc2cc(F)cc(N3CCCC3)c2)no1 | -57.71
72 | O=C(C1CCOC1)N1C[C@H]2CN(c3ccccc3)C(=O)[C@H]2C1 (stereo not given in full) | 2.352
73 | COCC(=O)N1C[C@H]2CCCC(OCc3cccnc3)[C@H]2C1.O=C(O)C(F)(F)F (stereo not given in full) | -11.84
74 | CC(C)CCN1Cc2c(C(=O)N3CCCC3)nn(C)c2C1.O=C(O)C(F)(F)F | 4.332
75 | O=C(c1ccccc1F)N1CCN(CCCn2cncn2)CC1 | -12.58

Row | SMILES | Percent Effect [%]
76 | Cc1cc(C)n(C2CCCN(C(=O)c3ccc(NC4CC4)nc3)C2)n1 (stereo not given) | -9.75
77 | CN(C)C(=O)[C@H]1C[C@@H]2CN(c3ncccn3)C[C@H]1O2 | 10.85
78 | CC(C)c1cc(NCC2(CO)CCCC2)ncn1 | 7.781
79 | CNc1oc(-c2ccc(OC)c(S(=O)(=O)N3CCCCC3)c2)nc1C#N | -6.371
80 | O=C(Cn1cnc2cc3c(cc21)OCCCO3)NC1CCCC1 | 88.37
81 | CCCNC(=O)Cn1c(C)nn(C(C)(C)C)c1=O | -1.553
82 | O=C(NCc1ccccc1OCC1CC1)C1CCOC1 (stereo not given) | -26.71
83 | CCn1c(CN2CCCC2)nnc1C1CCN(Cc2ccncc2)CC1 | -5.506
84 | C[C@]1(O)CN(Cc2ncccc2F)CC[C@@H]1Oc1cccc(F)c1 | 113.6
85 | COCCNC(=O)CN(C)CCn1nc2ccccn2c1=O | 81.18
86 | CO[C@@H]1CCN(C2CCOCC2)C[C@@H]1Cc1ccccc1.O=C(O)C(F)(F)F | -11.13
87 | Cc1cc(C)c(C(=O)NC2CCN(c3ncccc3C#N)CC2)c(=O)[nH]1 | 4.704
88 | Cc1[nH]ncc1CCCNC(=O)Nc1ccc2c(c1)OC1(CCCC1)O2 | -12.99
89 | O=C(COCC1CC1)N1CCCC(n2ccnc2)C1 (stereo not given) | 8.162
90 | O=C(NCCNC(=O)C1CC1)c1cnc(-c2ccccc2)nc1 | 15.61
91 | CCC(CO)N(Cc1ccsc1)Cc1cccc(O)c1 (stereo not given) | 4.07
92 | CC(=O)N(Cc1ccsc1)c1ccccc1 | -9.96
93 | CC1=C[C@@H](CN2CCCC2)[C@H](C(C)C)C[C@H]1Cc1nnc(C)o1 | -4.134
94 | CNC(=O)C1CN(C(=O)c2ccccc2)Cc2cn(C)nc21 (stereo not given) | 107.7
95 | CCCN1CCc2nc(N3CCOCC3)nc(NC(C)C)c2C1 | -9.413
96 | NCCc1nc(N(Cc2cncs2)C2CC2)c2ccccc2n1 | -5.048
97 | Cc1cnn(C2CCCN(C(=O)c3ccnc(-n4ccnc4)c3)C2)c1 (stereo not given) | 5.29
98 | O=C(NCc1cc(O)ncn1)C1CCOc2ccccc2C1 (stereo not given) | 8.885
99 | CNC(=O)CN1CCOCC2(CCCN(CCc3ccccc3)C2)C1.O=C(O)C(F)(F)F.O=C(O)C(F)(F)F (stereo not given) | 95.77
100 | CC(C)CN1CCS(=O)(=O)[C@@H]2CCN(S(=O)(=O)c3ccccc3)CC[C@@H]21.O=C(O)C(F)(F)F | -6.866

From ChEMBL document CHEMBL3988442, “University of Dundee, Small-Polar-MMV Screening Library” (2021)
